In PubChem BioAssay (NCI) one finds growth data, which are given here for 14 compounds.

Each structure is given as a SMILES string. This is part of a sample that, as a whole, favours compounds with a hit. Of some 83,000 tested, about 20% had one in any assay.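 48-hour exposure, single concentration, 96-well plates; percent growth endpoint where 0 means no net growth. Active: below 10.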 Values without a mark were called inactive. The source made the active and inactive calls.

The test system of the test is HL-60(TB) leukemia. As to the kind of experiment: NCI-60 one-dose screen, 48 h (100 = growth as untreated, 0 = no growth, -100 = all killed). The following applies: 10 µM unless noted.
Turning to `O=C1C(=O)c2ccc(Br)cc2-c2cc(Br)ccc21`, the growth is -14.5% (active).

As to `O=C(NCCc1ccccc1)Nc1ccc2cc3ccc(NC(=O)NCCc4ccccc4)cc3nc2c1`, the growth was -46.9% (active).

In the case of `CC(=O)OCC(=O)O[C@@H]1C[C@]2(C(C)C)O[C@@]1(C)[C@@H]1CC[C@@H](C)[C@H]1[C@@H]2OC(=O)/C=C/c1ccccc1`, the growth was 82.6%.

Turning to `CCN(CCCCCCN1CC(=O)N(CCCCCCN(CC)Cc2ccccc2OC)CC1=O)Cc1ccccc1OC`, the growth was 60.6%.

Regarding `COc1ccc(/C(C)=C(\c2ccc(Cl)cc2)c2ccc(OCCN3CCCC3)cc2)cc1F`, the growth is 0.205% (active).

As for `COc1ccccc1/C=C\C(=O)c1ccccc1`, the growth is 48.3%.

With `O=C(/C(=N/O)S(=O)(=O)c1ccccc1)c1cccs1`, the growth was 90.9%.

For `Cc1ccccc1Nc1nc2nonc2nc1Nc1cccc(C)c1C`, the growth is 69.8%.

As to `C=C1C(=O)O[C@H]2[C@H]1CC/C(COC(=O)c1ccc(C#N)cc1)=C\CC[C@@]1(C)O[C@@H]21`, the growth is -33.6% (active).

`CCCCCCCCCCCCCCCCCCNC(=O)[C@H]1CSC(c2ccc(OC)cc2O)N1` (some centres undefined): the growth is 34.4%.

With `CN(C)c1ccc(N=Nc2ccc(Br)cn2)c(O)c1`, the growth was -41.4% (active).

For the compound `COc1ccc(OC)c(/C=C/C(=O)N/N=C/c2ccccc2)c1`, the growth is 46.3%.

In the case of `COc1ccc(-n2c(C(O)c3ccccc3)n[nH]c2=S)cc1` (centres undefined), the growth is 119%.

Regarding `CCN(CC)CC#CCOC(=O)[C@]1(C)CCC[C@]2(C)[C@H]3C[C@H]4C(C(C)C)=C[C@]3(CC[C@H]21)[C@@H]1C(=O)CCC(=O)[C@@H]14`, the growth is -36.3% (active).
